Screening data deposited in PubChem BioAssay by several laboratories.
NPR2 activator: human GC-B receptor activators, primary screen, HEK293 GC-B cells, cGMP TR-FRET, EC30 CNP; Atrial natriuretic peptide receptor 2 (Homo sapiens), P20594; 0% at EC30 CNP, 100% saturating CNP; activation, % at 10 µM; 370,000 tested, 0.11% active;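 active = activation at 10 µM reaching about 35% in either raw or pattern-adjusted values, limit read from the data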
HTR2A ag: mouse Htr2a agonists via beta-arrestin recruitment, primary screen, cell-based, luminescence; 5-hydroxytryptamine receptor 2A (Mus musculus), P35363; CHO-K1 mHTR2A beta-arrestin complementation; percent of 30 µM serotonin response; activation, % at 7.6 µM; 360,000 tested, 0.66% active; AID 624169, 2012;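 active = activation above a run cutoff, the mean activation of all tested compounds plus 3 SD, cut at about 14% in these data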;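 also: 0% = plate median of compound wells and 100% = 30 µM serotonin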
NPR1 activator: GC-A stimulated cGMP production enhancers – HEK293 GC-A cells, cGMP TR-FRET, EC30 ANP, primary screen; Atrial natriuretic peptide receptor 1 (Homo sapiens), P16066; 0% at EC30 ANP, 100% saturating ANP; activation, % at 10 µM; 370,000 tested, 0.14% active; in the data active = activation above about 40%
Target sequence (P16066 whole entry, looked up): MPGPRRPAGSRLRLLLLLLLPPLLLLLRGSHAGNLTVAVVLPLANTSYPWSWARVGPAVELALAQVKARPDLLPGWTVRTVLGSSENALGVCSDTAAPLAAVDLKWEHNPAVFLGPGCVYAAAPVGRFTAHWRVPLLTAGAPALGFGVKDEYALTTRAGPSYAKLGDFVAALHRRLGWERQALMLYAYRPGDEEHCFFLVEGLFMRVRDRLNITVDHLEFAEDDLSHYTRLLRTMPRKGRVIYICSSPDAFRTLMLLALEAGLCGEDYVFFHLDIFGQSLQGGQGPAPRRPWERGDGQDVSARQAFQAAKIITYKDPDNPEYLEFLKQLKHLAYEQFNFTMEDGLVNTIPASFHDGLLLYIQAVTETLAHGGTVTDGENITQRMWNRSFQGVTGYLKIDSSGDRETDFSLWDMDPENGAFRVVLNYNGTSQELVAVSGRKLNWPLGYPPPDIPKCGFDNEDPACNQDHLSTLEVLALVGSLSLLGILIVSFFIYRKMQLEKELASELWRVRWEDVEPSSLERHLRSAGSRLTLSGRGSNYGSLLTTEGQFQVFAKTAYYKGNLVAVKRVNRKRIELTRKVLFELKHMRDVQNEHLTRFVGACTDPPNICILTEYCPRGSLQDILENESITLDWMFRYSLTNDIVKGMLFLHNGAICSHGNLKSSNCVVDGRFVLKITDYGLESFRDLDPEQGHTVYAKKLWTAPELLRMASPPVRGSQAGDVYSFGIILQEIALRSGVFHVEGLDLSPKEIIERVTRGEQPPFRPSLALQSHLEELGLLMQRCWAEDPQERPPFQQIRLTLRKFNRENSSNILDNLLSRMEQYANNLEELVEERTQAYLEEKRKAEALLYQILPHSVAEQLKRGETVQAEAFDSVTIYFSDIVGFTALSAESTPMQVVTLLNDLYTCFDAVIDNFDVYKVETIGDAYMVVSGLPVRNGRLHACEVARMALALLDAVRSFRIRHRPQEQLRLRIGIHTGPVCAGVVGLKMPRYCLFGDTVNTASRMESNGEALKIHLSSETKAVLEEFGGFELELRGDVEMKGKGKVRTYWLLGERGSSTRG
MsrA inh: bovine MsrA enzyme inhibitors, primary screen, biochemical, absorbance, HTS; Methionine sulfoxide reductase A (Bos taurus); purified bovine MsrA, absorbance read-out; inhibition, % at 15.5 µM; 360,000 tested, 0.75% active; in the data active = inhibition above about 4.5%;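 also: 0% = vehicle wells with enzyme and 100% = reference inhibitor wells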
MsrA act: bovine MsrA enzyme activators, primary screen, biochemical, absorbance, HTS. Methionine sulfoxide reductase A (Bos taurus). purified bovine MsrA, absorbance read-out. activation, % at 10.6 µM. 360,000 tested, 0.3% active; in the data active = activation above about 7.5%;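 also: 0% = vehicle and 100% = reference activator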
* marks the source's active call; other numbers are inactive results; nt = not tested or not shown. Sampled rows, rich in hits. Any-hit rate of the full collection: about 1.8%.

SMILES | NPR2 activator | HTR2A ag | NPR1 activator | MsrA inh | MsrA act
CCOC(=O)N(C)[C@H]1C[C@H]2c3[nH]c4c(-c5ccc6c(c5)OCO6)cccc4c3CCN2C(=O)[C@H]1[C@H](C)O | -7 | nt | -7 | nt | nt
COc1ccc(OC)c(-n2c(SCC(=O)Nc3cccc(S(N)(=O)=O)c3)nc3ccccc3c2=O)c1 | 37* | -4 | 33 | 1 | -1
O=C1C=C(O)c2cccc(O)c2C1=O | -7 | -2 | 2 | 0 | -1
CSc1ccc(/C=N/NC(=O)c2cccs2)cc1 | -1 | 2 | -2 | 3 | -4
Cc1cc(-c2n[nH]c(=S)n2N=Cc2ccc(O)cc2)n[nH]1 | -5 | nt | 3 | nt | nt
COc1cc(/C=C/C(=O)O)ccc1O | -6 | 0 | -2 | 1 | -3
COc1ccc(Nc2c(-c3ccc(OC)cc3)nc3cnccn23)cc1 | 49* | 5 | 50* | 4 | -3
CC(CC(=O)N(C)CC(=O)Nc1ccc(N2CCOCC2)cc1)c1ccccc1 (stereo not given) | -2 | -2 | 0 | 1 | -4
C=CCN1[C@@H](C)COc2cccc(F)c2S1(=O)=O | -2 | nt | 3 | nt | nt
COc1ccc(CN(CCN2CCOCC2)C(=O)c2cc(F)cc(F)c2)cc1OC | -9 | nt | 2 | nt | nt
Cc1ccc(Nc2c(-c3ccccc3O)nc3ncccn23)cc1 | 17 | 0 | 54* | 2 | -8
Cc1cccc(NC(=O)NCCCN2CCN(c3ccc(F)cc3)CC2)c1 | -5 | nt | -3 | nt | nt
CCNC(=O)O/N=C(\C)c1sc(-c2ccc(Cl)cc2)nc1C | 0 | 0 | 6 | 4.6* | -4
Cc1ccccc1OCCN1C(=O)C(=O)c2cccc(C)c21 | -1 | -1 | -13 | 0 | 0
CCc1nc2c(OCc3ccc(F)cc3)cccn2c1N(C)C(=O)C(C)C | 2 | 4 | -1 | 1 | -2
COc1ccc(Nc2ccc3c(c2)=NC2(CCCCC2)[N+]=3[O-])cc1 | nt | -5 | nt | 15* | 5
O=C(CCc1ccccc1)N[C@H]1[C@H](OC(=O)c2ccco2)CCC[C@@]12C(=O)N(Cc1ccccc1)c1ccccc12 | -1 | nt | -5 | nt | nt
COc1ccccc1C1NC(=O)NC(C)=C1C(=O)OC1CCCCC1 (stereo not given) | -8 | 15* | 2 | 0 | -5
CCOc1ccc(S(=O)(=O)N(CCO)CCO)cc1-c1nc2c(C(C)(C)C)nn(C)c2c(=O)[nH]1 | 63* | -1 | 58* | 0 | 0
c1ccc(N2CCN(c3nc4ccccc4n4nnnc34)CC2)cc1 | -15 | -3 | -2 | -1 | -4
CC(C)c1ccc(NC(=O)CSc2nnc(-c3ccco3)n2C)cc1 | -1 | nt | 1 | nt | nt
CCOC(=O)c1cc(-c2ccc(F)cc2)nc2c1c(=O)[nH]c(=O)n2Cc1ccccc1 | 43* | -1 | 37 | 0 | -6
Cc1ccc(-c2nc(=S)c3c(n2Cc2ccco2)CC(C)(C)OC3)cc1 | nt | 0 | nt | nt | -13
C=CCNC(=S)N/N=C/c1cn(-c2ccccc2)nc1-c1ccc(OC)cc1 | 42* | 5 | 35 | 1 | -5
CCNc1nc2c(c(=O)n(Cc3ccccc3)c(=O)n2C)n1Cc1ccccc1 | 40* | 0 | 40 | 0 | 3
SMILES | NPR2 activator | HTR2A ag | NPR1 activator | MsrA inh | MsrA act
CCc1nc2c(OC)cccn2c1N(C)C(=O)c1ccccc1F | -2 | 2 | 3 | -1 | -2
CN(Cc1ccccc1F)C(=O)C1CCCN(c2ncccn2)C1 (stereo not given) | 2 | nt | 1 | nt | nt
COc1ccc(C2=Nn3c(nnc3-c3ccccc3OC)SC2)cc1OC1CCOC1 (stereo not given) | 5 | -3 | 6 | 4.6* | -2
COC(=O)COc1ccc2c(-c3ccc(OC)cc3)cc(=O)oc2c1 | 22 | -9 | 61* | 1 | -12
O=C(Cn1ncc2c3ccccc3n(Cc3ccccc3F)c2c1=O)N1CCN(c2ccccn2)CC1 | 41* | -3 | 22 | 1 | 0
COc1ccc2cc3cc(C(=O)Nc4ccccc4N4CCN(C)CC4)oc3nc2c1 | -1 | 16* | 0 | -1 | -1
COc1ccccc1-c1cc(-c2ccc(O)cc2)nc(N)c1C#N | -9 | -5 | 41* | 2 | -1
COc1cc(/C=N/NC(=O)c2cccc(N3CCCC3=O)c2)ccc1O | -1 | 7 | -1 | 5.4* | -4
CCOC(=O)CSc1nnc(-c2ccc(Cl)cc2Cl)o1 | 1 | -3 | 67* | -1 | -2
COc1cc(-c2nc(C(=O)NCC3CCCO3)cc3c2[nH]c2ccccc23)cc(OC)c1OC (stereo not given) | 59* | 9 | 53* | 0 | -2
CC(C)C(=O)Nc1ccc(S(=O)(=O)Nc2nccc(/C=C/c3ccccc3)n2)cc1 | 3 | 5 | 4 | 4.6* | -4
Cc1c(NC(=S)N/N=C/c2cc([N+](=O)[O-])ccc2O)c(=O)n(-c2ccccc2)n1C | -6 | -7 | -1 | 3 | -6
COC(=O)/C(=C(/F)Sc1cc(C)c(O)c(C)c1)C(F)(F)F | nt | 16* | nt | nt | 1
CN1CCC(N[C@@H](Cc2ccccc2)C(=O)NCC(c2ccccc2)c2ccccc2)(C(=O)NC2CCCCC2)CC1 | -18 | nt | -26 | nt | nt
CC1=C(C(=O)N2CCOCC2)C(c2cc(C)ccc2C)NC(=S)N1 (stereo not given) | 1 | -1 | 6 | 0 | -5
O=C(O)c1ccc(CSc2nnc(-c3ccccc3Br)o2)cc1 | 0 | 16* | 4 | 0 | -2
Cc1c(Nc2nc3ccccc3n3cnnc23)cccc1[N+](=O)[O-] | 34 | 1 | 2 | 0 | -3
NC(=O)C1=CN([C@@H]2O[C@H](COP(=O)(O)OP(=O)(O)OC[C@H]3O[C@@H](n4cnc5c(N)ncnc54)[C@H](O)[C@@H]3O)[C@@H](O)[C@H]2O)C=CC1 | -1 | nt | 0 | nt | nt
Cc1cc(C(=O)OCC(=O)NCc2ccco2)c(C)n1-c1ccc(F)cc1 | -3 | -6 | -3 | -1 | 8.5*
CCOc1ccc(S(=O)(=O)NC(C)(C)C)cc1-c1nc2c(C(C)(C)C)nn(C)c2c(=O)[nH]1 | 60* | -1 | 57* | 0 | 0
